Data taken from PubChem BioAssay (Tox21).
A number with no mark means an inactive call. Inconclusive results are not listed. Entries that show only a call come without a potency. The source made the active and inactive calls. The call rests on the fitted dose curve; in most records, active means well fitted curve in the direction sought with a large enough effect in the repeat runs; inconclusive means weak or mixed curves; inactive means no such curve, though single readings can be large; an effect the other way counts as inactive or inconclusive.

Columns and labels:
[1] = A CellTox Green Cytotoxicity Assay to monitor cytotoxicity in HepG2 cells - 16 hour (AID 1224876); further: nearly all actives have a fitted effect of over 45% in size; further: potency means the concentration at half of the fitted maximal effect
How it was run: (§1)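 Continuous culture of HepG2 cells with a membrane-impermeant DNA dye; rising fluorescence marks dead cells. Compound exposure lasted up to 40 h at 37 C, with reads every 8 h from 0 h.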

[2] = qHTS RealTime-Glo MT Cell Viability Assay in HepG2 cells - 32 hour (AID 1224877); further: nearly all actives have a fitted effect of over 55% in size
How it was run: (§2)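 Luminescence read-out: viable HepG2 cells reduce a prosubstrate to a NanoLuc substrate, giving a signal proportional to live cell number. Reads taken at 0, 8, 16, 24, 32 and 40 h of compound exposure at 37 C.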

[3] = A CellTox Green Cytotoxicity Assay to monitor cytotoxicity in HepG2 cells - 24 hour (AID 1224878); further: nearly all actives have a fitted effect of over 45% in size; further: potency means the concentration at half of the fitted maximal effect
How it was run: as §1

[4] = A CellTox Green Cytotoxicity Assay to monitor cytotoxicity in HepG2 cells - 40 hour (AID 1224879); further: nearly all actives have a fitted effect of over 40% in size; further: potency means the concentration at half of the fitted maximal effect
How it was run: as §1

[5] = qHTS RealTime-Glo MT Cell Viability Assay in HEK293 cells - 0 hour (AID 1224880); further: top concentration of the series differs between compounds; nearly all actives have a fitted effect of over 45% in size
How it was run: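 qHTS format; HEK293 cells with NanoLuc/prosubstrate reagent, 37 C/5% CO2 for 5 h pre-dosing; compounds 23 nL in DMSO; luminescence at each time point reflects viable cells.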

[6] = A CellTox Green Cytotoxicity Assay to monitor cytotoxicity in HepG2 cells - 0 hour (AID 1224882); further: nearly all actives have a fitted effect of over 35% in size
How it was run: as §1

[7] = A CellTox Green Cytotoxicity Assay to monitor cytotoxicity in HepG2 cells - 32 hour (AID 1224883); further: nearly all actives have a fitted effect of over 50% in size; further: potency means the concentration at half of the fitted maximal effect
How it was run: as §1

[8] = qHTS RealTime-Glo MT Cell Viability Assay in HepG2 cells - 16 hour (AID 1224885); further: nearly all actives have a fitted effect of over 50% in size
How it was run: as §2

[9] = A CellTox Green Cytotoxicity Assay to monitor cytotoxicity in HEK293 cells - 32 hour (AID 1224881); further: nearly all actives have a fitted effect of over 40% in size
How it was run: (§3)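 Each value comes from one timepoint of a single continuous run in which HEK293 cells with CellTox Green were exposed to compound for up to 40 h at 37 C, dye fluorescence rising with cell death.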

[10] = A CellTox Green Cytotoxicity Assay to monitor cytotoxicity in HEK293 cells - 8 hour (AID 1224884); further: nearly all actives have a fitted effect of over 35% in size
How it was run: as §3

Row | SMILES | Potency [1] | outcome [2] | Potency [3] | Potency [4] | Potency [5] | Potency [6] | Potency [7] | outcome [8] | Potency [9] | Potency [10]
1 | CC12CCC(C1)C(C)(C)C2O (stereo not given) | 1950 nM (active) | inactive | 2190 nM (active) | 2190 nM (active) | inactive | inactive | 2190 nM (active) | inactive |  | 
2 | C/C(=C1\CCOC(=O)S1)N(C=O)Cc1cnc(C)nc1N | inactive | inactive | inactive | inactive | inactive |  |  | inactive | inactive | inactive
3 | CC(C)Cn1cnc2c1c(=O)n(C)c(=O)n2C | inactive | inactive | inactive | inactive | inactive |  | inactive | inactive | inactive | inactive
4 | CC1=C(C(=O)O)N2C(=O)[C@@H](NC(=O)[C@H](N)c3ccccc3)[C@H]2SC1 | inactive | inactive | inactive | inactive | inactive | inactive | inactive | inactive |  | inactive
5 | CC(C)CO | inactive | inactive | inactive | inactive | inactive | inactive | inactive | inactive |  | inactive
6 | CCC(C)C(=O)OCCc1ccccc1 (stereo not given) | inactive | inactive | inactive | inactive | inactive | inactive | inactive | inactive |  | inactive
7 | COc1cc(/C=C/C(N)=O)cc(OC)c1OC | inactive | inactive | inactive | inactive | inactive | inactive | inactive | inactive |  | inactive
8 | CC(C)(C)NC[C@H](O)COc1cccc2c1CCCC2=O | inactive | inactive | inactive | inactive | inactive |  | inactive | inactive | inactive | 
9 | O=[N+]([O-])c1c(Cl)cc(Cl)cc1Cl | inactive | inactive | inactive | inactive | inactive | inactive | inactive | inactive |  | inactive
10 | O=C(O)CONC(=O)c1ccccc1 | inactive | inactive | inactive | inactive | inactive |  |  |  | inactive | inactive
11 | C=C(C)c1cccc(C(C)(C)N=C=O)c1 | inactive | inactive | inactive | inactive | inactive | inactive | inactive | inactive |  | inactive
12 | COc1cc2c(cc1OC)C(=O)C(CC1CCN(Cc3ccccc3)CC1)C2 (stereo not given) | inactive | inactive | inactive | 21300 nM (active) | inactive |  |  |  | inactive | inactive
13 | Cc1ccnc(N)c1 | inactive | inactive | inactive | inactive | inactive | inactive | inactive | inactive |  | inactive
